From PubChem
In the library only some 1.6% were active in any assay of this set; here they are far more common.
NSD2 HMT inh – inhibitors of human histone methyltransferase NSD2 | AID 743445 | 310,000 tested, 0.54% active | O96028 | NSD2 peptide methylation, AlphaScreen, 120 min | inhibition, % at 12.5 µM; in the data active = inhibition above about 50%
Rce1 inhib – blocks yeast Ras-converting enzyme | AID 2563 | yeast membranes, quenched prenylated peptide cleavage fluorescence | 290,000 tested, 0.27% active | calls only;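 active = fall in fluorescence gain of 50% or more versus controls, with final raw signal at or below 3038400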
Efflux pump mplx – antifungal efflux pump inhibition, Nile Red retention; S. cerevisiae Candida pump triplex; inhibition, % at 10 µM; 330,000 tested, 0.44% active; AID 485275;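 active = plate passing quality check with inhibition over a set limit, or well fluorescence over plate mean plus 4 SD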;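 note: Nile Red retained in pooled yeast measured as flow cytometry median fluorescence; higher means more Nile Red kept so more efflux inhibition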
GC-A act – GC-A (human) enzyme activation | HEK293 GC-A cells, cGMP TR-FRET, EC30 ANP; 0% at EC30 ANP, 100% saturating ANP | activation, % at 10 µM | 370,000 tested, 0.14% active | AID 1671463; in the data active = activation above about 40%
V-ATPase pHluor – regulators of yeast V-ATPase proton transport; S. cerevisiae, pHLuorin cytosolic pH fluorescence; response, % at 10 µM; 350,000 tested, 0.37% active; AID 504577; in the data active = response mostly above about 7.3%, no sharp cut-off; inactive = mostly below about 5.4%; note: actives read high
GC-B act – GC-B (human) receptor activation; AID 1920062; HEK293-GC-B cells, CNP EC30, cGMP TR-FRET; 0% at EC30 CNP, 100% saturating CNP; 370,000 tested, 0.11% active; P20594; activation, % at 10 µM;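 active = activation at 10 µM reaching about 35% in either raw or pattern-adjusted values, limit read from the data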
VATPase regulator – yeast V-ATPase proton transport regulation; shares compounds with V-ATPase pHluor; AID 602197; response, % at 10 µM; 980 tested, 2% active; S. cerevisiae pHLuorin cytosolic pH; in the data active = response above about 24%
Numbers stand for hits; . = inactive; / = no result shown.

SMILES	NSD2 HMT inh	Rce1 inhib	Efflux pump mplx	GC-A act	V-ATPase pHluor	GC-B act	VATPase regulator
CC(=O)NCCSC(=O)c1ccc(F)cc1	/	.	.	.	.	.	.
CCOc1cc(C2C(C#N)=C(N)SC(N)=C2C#N)ccc1OCCN1CCOCC1	.	.	.	.	.	.	/
COc1ccc(O)c(CN2CCC(n3nccc3NC(=O)c3ccccc3Cl)CC2)c1	.	.	.	.	9.2	.	.
CCOC(=O)C1C(C(=O)OC)=C(c2ccc(OC)cc2)c2ccc(OC)cc2N1S(=O)(=O)C(F)(F)F (stereo not given)	/	/	.	/	8.0	/	.
N#CCCn1cc(/C=N/O)c(-c2ccc(-c3ccccc3)cc2)n1	.	.	.	.	.	.	/
Cc1nc(C(=O)Nc2ccc(Cl)cc2)sc1C1(C)CC(c2cccc([N+](=O)[O-])c2)=NO1 (stereo not given)	/	.	.	.	10.0	.	.
Cc1ccccc1Cn1cc(CN2[C@@H](CC(C)C)COc3cc(Br)ccc3S2(=O)=O)nn1	/	/	/	.	/	.	/
O=C1NC(=S)N/C1=C/c1cccc2ccccc12	.	.	.	.	9.1	.	.
OC1(Cc2ccccc2)CCN(c2ncnc3sccc23)CC1	/	/	/	.	/	.	/
O=S1(=O)c2ccc(N3CCCC3)cc2Oc2ccccc2CN1Cc1cn(Cc2ccccc2C(F)(F)F)nn1	/	/	/	.	/	.	/
Cc1cc(NC(=O)Nc2ccc(Cl)c(Cl)c2)no1	.	.	.	.	.	.	/
Cc1ccc(C(=O)OCC(=O)NCc2cccs2)cc1	.	/	.	.	9.9	.	.
Cc1ccc(Cn2ncc(Cl)c(Cl)c2=O)cc1	.	.	.	.	.	.	/
O=C(NCCC1=CCCCC1)c1cc2ccccc2oc1=O	.	.	.	.	10.4	.	.
COc1ccc(CNCC(O)(c2ccccc2)c2ccc(Cl)cc2)cc1 (stereo not given)	.	.	.	.	11	.	.
O=c1[nH]c(CN2CCN(c3ccccc3O)CC2)nc2ccccc12	.	.	.	.	14	.	.
CCN(CC)C(=O)CNC(=O)Cc1ccc(Cl)cc1	.	.	.	.	9.5	.	.
CC(C)CCC(CCNCc1ccccn1)c1ccc2c(c1)OCO2 (stereo not given)	.	.	.	.	.	.	/
O=C(NCc1ccco1)C(=O)NCC(c1ccco1)N1CCOCC1 (stereo not given)	/	.	.	.	19	.	.
COc1ccc(S[C@]2(C(=O)N3CCN(C(C)=O)CC3)CC(=O)N(C(=O)CCc3ccccc3)[C@@H]2c2ccc(OC)cc2)cc1	/	/	/	.	/	.	/
CN(C(=O)c1cccc(NC(=O)Cc2ccc(NC(=O)C3CCN(C(=O)CCc4ccccc4)CC3)cc2)c1)C1CCCCC1	/	/	/	.	7.7	.	.
CN(C)C(CNC(=O)c1ccc(S(=O)(=O)Nc2cccc(C(F)(F)F)c2)cc1)c1ccco1 (stereo not given)	.	.	.	.	10	.	.
CCCCNc1c([N+](=O)[O-])ncn1C	.	.	.	.	.	.	/
CC(=O)OC12CCCN(C1)/C(=C/c1cccnc1)C2 (stereo not given)	/	/	/	.	/	.	/
O=C(CCc1ccccc1)N[C@H]1[C@@H](OC(=O)c2cnccn2)CCC[C@@]12C(=O)N(Cc1ccccc1)c1ccccc12	/	/	/	.	/	.	/
SMILES	NSD2 HMT inh	Rce1 inhib	Efflux pump mplx	GC-A act	V-ATPase pHluor	GC-B act	VATPase regulator
C=CCNC(=O)/C(=C\c1ccc([N+](=O)[O-])cc1)NC(C)=O	.	.	.	.	13	.	.
Cc1csc(SCC(=O)NC2CCC(C)CC2)n1 (stereo not given)	.	.	.	.	7.5	.	.
COc1cccc(C(=O)N2CCC(Oc3cccnc3)CC2)c1	/	/	/	.	/	.	/
O=C(NCCNC(=O)c1ccc(F)cc1)c1ccc(F)cc1	/	.	.	.	.	.	.
COc1ccc(NC(=O)c2cc(-c3cc(F)ccc3OCC3CCCO3)n[nH]2)cc1OC (stereo not given)	.	/	/	.	/	.	/
CN1C/C(=C/c2ccccc2)N2C(=O)C[C@@H](c3ccccc3)N=C12	/	/	/	.	/	.	/
Cc1cc2c(c(=O)n1Cc1cccnc1)C(c1ccc(F)cc1)C(C#N)=C(N)O2 (stereo not given)	.	.	.	.	12	.	.
